# Test results taken from paper PMC4552634, “A New Set of Chemical Starting Points with Plasmodium falciparum Transmission-Blocking Potential for Antimalarial Drug Discovery” (PLoS ONE, 2015).
# Out of some 13,000 compounds screened, about 3,200 (25%) showed an effect of 50% or more. The list shows a part of the results.
# Test system: P. falciparum stage V gametocytes
# Set-up: BacTiter-Glo ATP luminescence viability of purified stage V gametocytes in 384-well plates, per cent inhibition versus DMSO
# Details: 48 h, 5 µM; inhibitor
row,Structure (SMILES),% Inhibition [%]
1,Cc1ccc(O)cc1Nc1c(C(N)=O)cnc2ccc(-c3cncs3)cc12 [TCMDC-138565],46.98
2,CCCCn1c(N)c(N(Cc2ccco2)C(=O)C=Cc2cc(OC)c3c(c2)OCCO3)c(=O)[nH]c1=O [TCMDC-125328],-14
3,CCc1nc2nc(C)cc(Nc3ccc(F)c(Cl)c3)n2n1 [TCMDC-124770],1.315
4,COc1ccc(C2CC(c3cccs3)=NN2C(=O)COc2cccc3c2CCCC3O)cc1OC (stereo not shown) [TCMDC-125033],11.22
5,Clc1ccc(Cc2nc3ccccc3[nH]2)cc1Cl [TCMDC-125878],-7.507
6,CC(=O)Nc1ccc(CN2CCC(NC(=O)c3ccc(-c4cccc(F)c4)s3)CC2)cc1 [TCMDC-134333],6.679
7,C=CCOC(=O)N1CCC(CNCc2ccc(-c3ccc(-c4nc5cc(C(F)(F)F)ccc5[nH]4)cc3)cc2)C1.O=C(O)C(F)(F)F (stereo not shown) [TCMDC-133041],-74.05
8,N=C(NCCCCC1CCCCC1)c1cccc(C(=N)NCCCCC2CCCCC2)n1 [TCMDC-137452],115.6
9,O=C(C1CCN(C(c2ccccc2)c2ccc(Cl)c(Cl)c2)CC1)N1CC=CC1 (stereo not shown) [TCMDC-135516],-15.6
10,O=C(Nc1ccc(Cl)c(Cl)c1)N1CCC(CNCc2cccc([N+](=O)[O-])c2)CC1 [TCMDC-141279],18.17
11,Cc1[nH]c(C)c(-c2ccc(-c3ccc(Cl)cc3)cc2)c(=O)c1Cl [TCMDC-137416],50.46
12,O=C(/C=C/c1ccc(CNCCN2CCOCC2)cc1)NCCc1ccccc1 [TCMDC-140901],-18.05
13,O=C(O)C(F)(F)F.O=C1CCCN1CCCNCc1ccc(-c2cccc(-c3nc4ccccc4[nH]3)c2)cc1 [TCMDC-132549],-11.63
14,CN(C)c1ccc(CN2CCC(NC(=O)c3ccc(-c4ccccc4F)s3)CC2)cc1 [TCMDC-134326],-40.45
15,O=C(/C=C/c1ccc(Cl)c(Cl)c1)NC1CCC(CN2CCC(c3coc4ccccc34)CC2)CC1 (stereo not drawn) [TCMDC-140260],-37.97
16,CCNc1cc(C(=O)N[C@@H](Cc2ccccc2)[C@H](O)CNCCc2cc(OC)cc(OC)c2)cc(N2CCCCS2(=O)=O)c1 [TCMDC-134842],28.85
17,CCCN(Cc1nnc(-c2ccco2)o1)C(=O)C1CCCN(C(=O)c2ccc(Cl)cc2)C1 (stereo not shown) [TCMDC-125334],-4.25
18,O=C(Nc1ccc(CCNCc2ccccc2)cc1)Nc1ccc(OC(F)(F)F)cc1 [TCMDC-141914],-0.1841
19,O=C(/C=C/c1ccc(Cl)c(Cl)c1)NCCCCCN1CCC(NC(=S)Nc2ccc(Cl)c(Cl)c2)CC1 [TCMDC-135903],-7.54
20,O=C(NCCN1CCC(c2ncc(-c3ccccc3)o2)CC1)c1ccc(NC(=O)c2ccc(Cl)cc2)cc1 [TCMDC-138483],-8.107
21,Cc1cn(CC(=O)Nc2cccc(-c3cccc(-c4nc5c(C)cccc5[nH]4)c3)c2)c(=O)[nH]c1=O [TCMDC-137037],-3.611
22,O=C(Nc1cc(Cl)c(Cl)cc1NC(=O)c1cccc(-c2ccccc2)c1O)c1cccc(-c2ccccc2)c1O [TCMDC-139548],45.99

row,Structure (SMILES),% Inhibition [%]
1,Cc1cccc(-c2nc3[nH]c(=O)cc(NC(=O)C(C)C)n3n2)c1 [TCMDC-125001],-2.254
2,Cc1ccccc1C1CCN(c2ncc(C(=O)Nc3ccccc3)cc2Cl)CC1 [TCMDC-134630],-30.75
3,CCC(CC)n1cc2c(ccc3nc(N)nc(N)c32)n1 [TCMDC-138019],-28.37
4,COc1ccc(C2N=C(N)N=C(N)N2OCc2ccccc2)cc1OC (stereo not shown) [TCMDC-131345],5.736
5,CN1CCN(c2ccc(-c3cc(-c4cc(F)c(F)c(F)c4)cnc3N)cc2)CC1 [TCMDC-133345],-8.308
6,COc1ccc(NC(=O)[C@H](Cc2ccccc2)Nc2cc(C)nc(NCCc3cccs3)n2)cc1 [TCMDC-134873],39.58
7,CNC(=O)c1ccc2[nH]cc(C3CCN(CC4CCN(C(=O)/C=C/c5ccc(Cl)c(Cl)c5)CC4)CC3)c2c1 [TCMDC-139980],-32.3
8,COc1ccc(-c2ccc3c(-c4ccc(F)cc4)cnc(N)c3c2)cn1 [TCMDC-134503],16.03
9,COc1ccc(-c2cn3c(C(=O)Nc4ccccc4Cl)c(-c4ccccc4)c4c3n2CCCC4)cc1 [TCMDC-125125],-39.86
10,CC(C)COc1ccc(Cl)cc1Cc1ccc(-c2nc3ccc(F)cc3[nH]2)o1 [TCMDC-136545],33.1
11,O=C(Nc1ccc2c(c1)CCNCC2)c1ccc(-c2ccc(Cl)cc2)cc1 [TCMDC-141480],106.4
12,COc1ccccc1-c1cc(C(=O)N2CCN(S(=O)(=O)c3ccc(C)cc3)CC2)[nH]n1 [TCMDC-124398],19.71
13,O=C(/C=C/c1ccc(Cl)c(Cl)c1)N1CCC(CCCN2CCC(c3c[nH]c4ccccc34)CC2)CC1 [TCMDC-139795],25.74
14,O=C(NCc1ccccc1)OC1CNCCC1c1ccc(C(O)Cc2ccccc2)cc1 (stereo not shown) [TCMDC-141020],26.78
15,COc1cc(Nc2nccc(N3CCC(NC(=O)c4cccc(C#N)c4)C3)n2)cc(OC)c1OC (stereo not shown) [TCMDC-133620],1.02
16,CCOc1ccc2nc(C)cc(NN=Cc3ccccc3[N+](=O)[O-])c2c1 [TCMDC-142048],91.47
17,CC[C@H]1CN2CC[C@H]1C[C@H]2[C@H](O)c1cc(N2CCC3CCCCC3C2)nc2ccc(OC)cc12 (stereo partly shown) [TCMDC-141440],90.7
18,COc1ccc2c(=O)c(-c3ccc(OC(F)(F)F)cc3)c(C)[nH]c2c1 [TCMDC-138811],45.07
19,CCCCCCN1CCCN(Cc2cccc(C(=O)Nc3ccc(C(C)(C)C)cc3)c2)CC1 [TCMDC-135993],-6.517
20,CCCCC(=O)Nc1cc(=O)[nH]c2nc(-c3ccc(Cl)cc3)nn12 [TCMDC-125002],1.203
21,CC(C)N(Cc1ccccc1)C(=O)CN1C(=O)COc2ccc(S(=O)(=O)N3CCCCCC3)cc21 [TCMDC-124755],-21.1
22,c1ccc(CN2CCC(NCc3ccccc3-c3ccc(CNCc4ccc5c(c4)OCO5)cc3)CC2)cc1 [TCMDC-140475],90.32

row,Structure (SMILES),% Inhibition [%]
1,O=C(NC1CCCCC1)N(Cc1cccc(-c2ccc(CNCc3ccc4c(c3)OCO4)cc2)c1)C1CCN(Cc2ccccc2)CC1 [TCMDC-140632],106.9
2,Cc1cc(N(C)C2CCN(C)CC2)nc(Nc2ccc(Br)cc2)n1 [TCMDC-137015],43.74
3,COc1ccc(NC(=O)Nc2cccc(-c3cccc(-c4nc5ccc(F)cc5[nH]4)c3)c2)cc1 [TCMDC-133249],-8.23
4,Cc1ccc(CN2CCCCC(NC(=O)c3cc4ccccc4s3)C2)cc1 (stereo not shown) [TCMDC-141748],-37.31
5,O=C(Nc1ccccc1)N1CCOC(CCN2CCC(F)(F)CC2)(c2ccc(Cl)c(Cl)c2)C1 (stereo not shown) [TCMDC-135565],-12.88
6,O=C(Nc1cc(Cl)cc(Cl)c1)c1cc(Cl)c(=O)n(Cc2cccc(Cl)c2)c1 [TCMDC-123809],-55.71
7,COC(=O)c1ccc(CC(C)NCC(O)c2cccc(Br)c2)cc1 (stereo not shown) [TCMDC-131437],10.23
8,CN1CCN(c2ccnc3ccc(NC(=O)N(C)c4ccc(Cl)c(Cl)c4)cc23)CC1 [TCMDC-139453],8.724
9,COc1ccc2nc(N3CCN(C(=O)OC(C)(C)C)CC3)nc(NCCCc3ccccc3)c2c1 [TCMDC-138361],104.5
10,CNCCNc1nccc(N2CCc3ncnc(Nc4ccc(OCc5cccc(F)c5)c(Cl)c4)c3C2)n1 [TCMDC-135478],99.42
11,CC(C)NC(=O)c1cccc(-c2ccc(OCCN3CCCC3c3cc4ccccc4[nH]3)cc2)c1 (stereo not shown) [TCMDC-134385],-6.463
12,Cl.Oc1ccc(Nc2nc(N3CCCC3)c3ccccc3n2)cc1 [TCMDC-123532],79.67
13,CC(C)(c1ccccc1)c1ccc(O)c(CN2CCOCC2)c1 [TCMDC-124276],-17.17
14,O=C(/C=C/c1ccc(Cl)cc1)NCCCCCN1CCCC(C(=O)Nc2cccc(Cl)c2)C1 (stereo not drawn) [TCMDC-136121],90.21
15,N=C(N)c1ccc(-c2cc3ccc(C(=N)N)cc3[nH]2)cc1 [TCMDC-123458],53.3
16,CN(C)Cc1ccc(O)c(-c2ccc(C(C)(C)C)cc2)n1 [TCMDC-124147],10.19
17,CN1CCC(N(Cc2ccc(-c3ccc(C(F)(F)F)cc3)cc2)C(=O)Cn2cc(Cc3cnn(C)c3)c(=O)nc2SCc2cccc(F)c2F)CC1 [TCMDC-141337],106.7
18,CCCCCCN1CCCN(Cc2ccc(C(=O)Nc3ccc(C(C)C)cc3)cc2)CC1 [TCMDC-136423],90.22
19,Cc1cc(=O)[nH]c(-n2nc(C)cc2NC(=O)CC(c2ccccc2)c2ccccc2)n1 [TCMDC-124944],-15.6
20,CCOC(=O)c1cnc2c(C(F)(F)F)cccc2c1Nc1ccc(O)cc1 [TCMDC-125649],-55.53
